High-throughput results deposited in PubChem BioAssay by National Center for Advancing Translational Sciences (NCATS).
MBNL1-CUG inh – inhibitors of human MBNL1 binding to CUG repeat RNA; Q9NR56; TR-FRET MBNL1-His/biotin-(CUG)12 binding, 665/545 ratio; Potency, µM (series often up to 57.5 µM), hits mostly inhibitors; actives 0.036% (n = 280,000); active = well fitted inhibition curve with a large enough effect in the signal ratio, with a control signal flat, not every such curve was filed as active; inconclusive = small, poorly fitted or top-dose-only effect, or effect the other way, or a change in a side signal; inactive = no such curve, though single readings can be large or run the other way; the % refers to the signal ratio
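MBNL1-His + Biotin-(CUG)12, cpd titration 92 nM–58 uM; Tb anti-His Ab 0.055 ng/ul, SA-XL665 5 nM (final); 60 min RT; ratiometric 665/545 nm, Ex 340 nm; normalized to buffer and full-complex controls.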
CtBP-E1A blk – inhibitors of CtBP/E1A interaction | actives 0.49% (n = 340,000) | activity change, % (no concentration beside the values) | AlphaScreen GST-E1A/His-CtBP binding, 1536-well; active compounds read low
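Homogeneous bead-based format: GST-tagged E1A captured on glutathione donor beads, His-tagged CtBP on nickel acceptor beads; compounds precede bead addition by 2 h at 37 °C.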
PKM2 act – PKM2 (human) enzyme activation. Potency, µM (doses to about 57.5 µM), most hits filed as activators. actives 0.34% (n = 260,000). purified PKM2, Kinase-Glo ATP luminescence, activation; response scale: 0% is enzyme alone, no compound; active = well fitted activation curve with a large enough effect; inconclusive = small, poorly fitted or top-dose-only effect; inactive = no such curve, though single readings can be large or run the other way; note: nearly all actives have a fitted effect of over 55% in size
Target sequence (P14618 whole entry, looked up): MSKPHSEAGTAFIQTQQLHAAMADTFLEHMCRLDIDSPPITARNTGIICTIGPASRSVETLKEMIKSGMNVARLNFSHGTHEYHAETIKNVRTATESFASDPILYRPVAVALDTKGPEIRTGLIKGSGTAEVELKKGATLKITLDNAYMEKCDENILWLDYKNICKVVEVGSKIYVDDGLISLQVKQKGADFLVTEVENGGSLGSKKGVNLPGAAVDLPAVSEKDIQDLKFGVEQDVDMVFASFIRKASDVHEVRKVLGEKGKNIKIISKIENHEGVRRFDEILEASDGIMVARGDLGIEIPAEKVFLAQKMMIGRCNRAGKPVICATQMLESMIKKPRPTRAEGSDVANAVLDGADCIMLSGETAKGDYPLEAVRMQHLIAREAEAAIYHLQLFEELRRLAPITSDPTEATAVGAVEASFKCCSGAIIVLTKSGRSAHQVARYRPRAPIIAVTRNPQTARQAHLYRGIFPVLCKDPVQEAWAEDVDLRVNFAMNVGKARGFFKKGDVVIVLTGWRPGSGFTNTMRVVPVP
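Purified hPK-M2 (>95%) run at intermediate activity with 0.1 mM ADP and 0.5 mM PEP in 50 mM imidazole pH 7.2, KCl, MgCl2; 1 h room temperature. ATP formed read by Kinase-Glo luminescence; normalized to uninhibited and no-enzyme controls.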
Six1-Eya2 blk – blocks human Six1 binding to Eya2; AlphaScreen GST-Six1/His-Eya2 binding, biochemical; active compounds read low; actives 0.56% (n = 360,000); AID 651725; Q15475+O00167; activity change, % (no concentration beside the values)
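AlphaScreen with GST-Six1 and His-Eya2 (5X mix: 250 nM and 500 nM), glutathione donor and nickel acceptor beads; buffer 50 mM Tris pH 8.0, 300 mM NaCl, 1 mM TCEP; 1 h at 37 C in the dark.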
Each line names hits and unclear results; the compound was inactive in the other large screens. Rows were chosen to be rich in hits. Some 0.93% of all compounds tested hit in one or more screens of this group. Cut-off read from the data, not from the text of the source, unless noted: active = activity change below about -65%; inconclusive = mostly about -30% to -63%; inactive = weaker than that.

CCCCOCCCNC(=O)C[C@@H]1C[C@@]2(C(=O)OC)CCCCC=C2N(Cc2ccco2)C1=O	none (no result: MBNL1-CUG inh, PKM2 act)
Cc1cc(Br)cn2c(Cc3ccsc3)c(-c3ccc(F)cc3)nc12	none (no result: MBNL1-CUG inh, PKM2 act)
Cc1cc2oc(=O)sc2cc1NS(=O)(=O)c1ccccc1	PKM2 act inconclusive
Cc1cc(NC(=O)Nc2cccc(Cl)c2)n(-c2ccccc2)n1	none
O=C(Nc1cccc2c1CCCC2)c1cc(C2CCCCN2C(=O)CCCc2ccccc2)on1 (configuration not stated)	none (no result: MBNL1-CUG inh, PKM2 act)
CCOc1cccc(/C=N/NC(=S)Nc2cc(S(=O)(=O)N3CCOCC3)ccc2N2CCOCC2)c1O	CtBP-E1A blk -97, Six1-Eya2 blk -87
Clc1ccc(-c2cnnc(-c3ccccn3)n2)cc1	CtBP-E1A blk -84.0, Six1-Eya2 blk -86.3 (no result: MBNL1-CUG inh, PKM2 act)
COc1ccc(/C=C/C(=O)Oc2ccc(C)c(C)c2)cc1OC	CtBP-E1A blk inconclusive
CCOc1ccc(/C=N/NC(=O)C(O)c2ccccc2)c(O)c1 (configuration not stated)	CtBP-E1A blk -85, Six1-Eya2 blk inconclusive
CC1(C(=O)NCc2cccs2)Cc2c(-c3cccc(C(F)(F)F)c3)ccnc2O1 (configuration not stated)	none (no result: MBNL1-CUG inh, PKM2 act)
COC(=O)C1=C(C(=O)OC)[C@@H]2N(C)c3ccccc3[C@@]23C[C@@H](C(=O)OC)N(S(=O)(=O)c2ccc(C)cc2)C3=N1	none (no result: MBNL1-CUG inh, CtBP-E1A blk, Six1-Eya2 blk)
COc1cnc(-c2ccccn2)nc1Oc1cccc(C(F)(F)F)c1	none (no result: CtBP-E1A blk, PKM2 act, Six1-Eya2 blk)
COC(=O)C1=C(C(=O)OC)[C@@H]2N(C)c3ccc(OC)cc3[C@@]23C[C@@H](C(=O)OC)N(S(=O)(=O)c2ccc(C(F)(F)F)cc2)C3=N1	none (no result: MBNL1-CUG inh, CtBP-E1A blk, Six1-Eya2 blk)
COC(=O)[C@@H]1C[C@H]1[C@@H](NC(=O)c1ccc(Br)cc1)c1ccccc1	none (no result: MBNL1-CUG inh, CtBP-E1A blk, Six1-Eya2 blk)
C/C=C\C=C\C(=O)N1CC2(CC(c3cccc(NC(=O)CC)c3)=NO2)C[C@H]1C(N)=O (some centres not stated)	PKM2 act 7.9µM
C/C=C\C=C\C(=O)N1CC2(CC(c3cccc(NC(=O)COc4ccc(Cl)cc4)c3)=NO2)C[C@H]1C(N)=O (some centres not stated)	PKM2 act 16µM (no result: CtBP-E1A blk)
C[C@@H]1CN([C@@H](C)CO)C(=O)c2cc(NS(=O)(=O)c3ccc(F)cc3)ccc2O[C@@H](C)CCCCO[C@H]1CN(C)C(=O)NC1CCCCC1	none (no result: MBNL1-CUG inh, PKM2 act)
COc1cnc(-c2ccccn2)nc1Sc1ccc(F)cc1	CtBP-E1A blk -72, Six1-Eya2 blk inconclusive
Cc1[nH]nc(SCC(=O)NCc2ccccc2)c1[N+](=O)[O-]	none (no result: MBNL1-CUG inh)
CCOc1ccc(NC(=O)CSc2ccc3nnc(-c4cccnc4)n3n2)cc1	none
C/C=C\C=C/C(=O)Nc1cccc(C2=NOC3(C2)C[C@@H](C(N)=O)N(C(=O)COc2ccc(Cl)cc2)C3)c1 (some centres not stated)	PKM2 act 16µM
CCc1ccc(N2CC(C(=O)N/N=C/c3cc([N+](=O)[O-])ccc3O)CC2=O)cc1 (configuration not stated)	CtBP-E1A blk -88, Six1-Eya2 blk -80
Cc1cc2oc(=O)sc2cc1NS(=O)(=O)c1cccc2cccnc12	PKM2 act 32µM
COc1cccc(NC(=O)CSc2ccc3nnc(-c4cccnc4)n3n2)c1	CtBP-E1A blk inconclusive
COc1cccc(OC)c1OCc1cc(C2C3CCCC=C3C(C#N)=C(N)C2(C#N)C#N)c(C)cc1C (configuration not stated)	PKM2 act 4.5µM
Cc1ccc(-c2csc(Nc3ccc(S(N)(=O)=O)cc3)n2)o1	PKM2 act 10µM
CC(=O)c1ccc(OC2(C)CCN(CCOc3ccc(C)cc3)C2)cc1 (configuration not stated)	none (no result: MBNL1-CUG inh, PKM2 act)
Cc1[nH]nc(SCC(=O)Nc2cccc(O)c2)c1[N+](=O)[O-]	PKM2 act 10µM
O=C(COc1ccccc1)NCC(=O)N/N=C/c1ccc(O)cc1O	CtBP-E1A blk -91, Six1-Eya2 blk -80
CCCCCC(=O)Nc1cccc(C2=NOC3(C2)C[C@H](C(N)=O)N(C(=O)COc2ccc(Cl)cc2)C3)c1 (some centres not stated)	none
O=c1oc2c(O)c(O)cc3c(=O)oc4c(O)c(O)cc1c4c23	MBNL1-CUG inh inconclusive, Six1-Eya2 blk -74
Cc1ccc(-n2c(SCC(=O)N/N=C/c3ccccc3C(=O)O)nnc2-c2ccc(Cl)cc2)cc1	none
COc1cc(O)c(C=NN2C(=O)CSC2=S)c(OC)c1	CtBP-E1A blk inconclusive, Six1-Eya2 blk -87.2 (no result: MBNL1-CUG inh, PKM2 act)
COc1cccc(/C=N/NC(=O)CNC(=O)COc2ccccc2)c1O	CtBP-E1A blk inconclusive, Six1-Eya2 blk -83
O=C(CNC(=O)c1ccncc1)N/N=C/c1ccc(O)cc1O	Six1-Eya2 blk -90 (no result: CtBP-E1A blk)
CCc1nc2c(OCc3ccc(Cl)cc3)cccn2c1N(C=O)Cc1ccccc1	none (no result: MBNL1-CUG inh, PKM2 act)
CC(Oc1ccccc1)C(=O)NNC(=O)c1ccccn1 (configuration not stated)	Six1-Eya2 blk -67.0
COc1cnc(-c2ccccn2)nc1Sc1ccc(Cl)cc1	none
CSc1nnc(C)c(/C=C/Nc2ccc(C)cc2)n1	MBNL1-CUG inh inconclusive, CtBP-E1A blk -67
